This is a sample that favours compounds with a hit; in the whole collection about 3.5% have one here.
MITF primary: MITF inhibitors, primary screen, biochemical, AlphaScreen, human. 650,000 tested, 0.91% active. AlphaScreen MITF homodimerization, bead proximity signal. inhibition, % at 2.6 µM; in the data active = inhibition above about 50%
FBW7 activator: FBW7 E3 ligase activators, primary screen, biochemical, AlphaScreen, human; F-box/WD repeat-containing protein 7 (Homo sapiens), Q969H0; AlphaScreen FBW7–phospho-cyclin E peptide binding, activator screen; normalized activity (activation), % at 26.1 µM; 650,000 tested, 0.13% active; in the data active = normalized activity above about 1.9%;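 also: purified mutant Fbw7 with reduced substrate affinity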
TEAD-YAP block: TEAD-YAP interaction inhibition, primary screen, TEAD-YAP interaction inhibitor project, luminescence, HEK-TIYL cells | TEAD-Gal4/YAP UAS-luciferase luminescence | 640,000 tested, 1.4% active | inhibition, % at 9.12 µM; in the data active = inhibition above about 32%
GPR151 ag: activators of human GPR151, primary screen, cell-based, PathHunter beta-arrestin, luminescence; G-protein coupled receptor 151 (Homo sapiens), Q8TDV0; PathHunter beta-arrestin GPR151 cells; activation, % at 11.2 µM; 650,000 tested, 1% active; AID 1508602, 2020; in the data active = activation above about 4.9%
GPR151 confirm: GPR151 activators, triplicate retest, confirmation, cell-based, PathHunter beta-arrestin, luminescence. shares compounds with GPR151 ag. GPR151 PathHunter beta-arrestin cells, 90 min; % of EA-reagent control over plate median. activation, % at 11.2 µM. 6,700 tested, under 10 active. AID 1508609, 2020;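 active = mean percent activation across replicates above the confirmation screen cutoff of 4.91%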
GPR119 counter: GPR119 activators in beta-arrestin cells, counter-screen for GPR151 activator project, cell-based, PathHunter beta-arrestin, luminescence, triplicate. 6,700 tested, 0.3% active. activation, % at 11.2 µM. AID 1508611, 2020. 90 min; 0 = compound-well median, 100 = enzyme-acceptor control. shares compounds with GPR151 ag;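 active = mean percent activation in the counterscreen above 29.09%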;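 also: counterscreen on off-target GPR119 to flag nonselective hits from the GPR151 activator screen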
A number is an active result; - = inactive; . = not tested or not shown.

SMILES	MITF primary	FBW7 activator	TEAD-YAP block	GPR151 ag	GPR151 confirm	GPR119 counter
Cc1cccc(C(=O)O/N=C(\N)c2ccc([N+](=O)[O-])cc2)c1	-	-	-	5.6	-	-
S=C1NC2(CCCCC2)N=C1c1ccccc1	-	-	-	8.1	-	-
CCCCCOC(=O)C1=C(C)NC2=C(C(=O)CCC2)C1c1cc(Br)c(O)c(OCC)c1 (stereo not given)	-	-	-	5.5	-	-
COc1cc(Nc2ccnc(Nc3cccc(N(C)C)c3)n2)cc(OC)c1OC	-	-	-	-	.	.
Nc1nonc1N/N=C/c1ccccc1	-	-	-	-	.	.
COc1ccc(N2CCN(c3ncnc4sc(C(=O)Nc5cccc(Cl)c5C)c(C)c34)CC2)cc1	-	-	-	-	.	.
Fc1cncc(-c2ccnc(Nc3ccc(-n4cnc(N5CCOCC5)n4)cc3)n2)c1	-	-	-	-	.	.
Cc1nc2ccccn2c(=O)c1NC(=O)C1CCCCC1	-	-	-	-	.	.
COc1cn(CC(=O)Nc2cc(C)cc(C)c2)c(CSc2nccc(C)n2)cc1=O	-	-	-	15	-	-
COC(=O)CN(c1ccc(Cl)cc1Cl)S(C)(=O)=O	-	-	-	7.3	-	-
O=C(COc1ccc(F)cc1)Nc1ccc(Cl)cn1	-	-	-	18	-	-
COc1ccc(C)cc1-n1ccnc1SCC(=O)Nc1ccc(NC(C)=O)cc1	-	-	-	-	.	.
COC(=O)C[n+]1csc2ccccc21	-	-	-	7.8	-	-
O=C(c1ccco1)N(Cc1ccccc1F)C1CCS(=O)(=O)C1 (stereo not given)	-	-	-	5.3	-	-
CCn1c(SCC(N)=O)nc2ccc(Br)cc2c1=O	-	-	-	5.4	-	-
Cc1cc(OCC(=O)Nc2ccc(S(=O)(=O)Nc3nccs3)cc2)ccc1Br	-	-	-	-	.	.
CCOc1ccc(Br)cc1/C=N\NC(=O)c1cc(C)[nH]n1	-	-	-	7.1	-	-
Nn1c(SCC(=O)Nc2cccc(F)c2)nnc1-c1ccc(Cl)cc1	-	-	-	6.2	-	-
CCCCN1C(=O)c2ccc(C(=O)Nc3cc(Cl)ccc3C(=O)O)cc2C1=O	-	-	-	7.2	-	-
Cc1ccc(NC(=O)Nc2nnc(N3CCCCC3)s2)c(Cl)c1	-	-	-	5.3	-	-
O=C(CNC(=O)Cc1ccccc1)NCC(=O)OCc1ccccc1	-	-	-	-	.	.
CCOC(=O)c1ccccc1NC(=O)CN(c1ccc(Cl)c(Cl)c1)S(C)(=O)=O	-	-	-	18	-	-
CCOC(=O)c1c(C)oc2c1c1c(c3ccccc32)OCN(C(C)c2ccccc2)C1 (stereo not given)	-	-	-	-	.	.
C[N+]1(CC2COC3(CCCC3)O2)CCCC1 (stereo not given)	-	-	-	-	.	.
O=C1N[C@@H](Cc2cnc[nH]2)C(=O)N2CCN(C(=O)c3ccc(F)cc3)C[C@H]12	-	-	-	6.0	-	-
SMILES	MITF primary	FBW7 activator	TEAD-YAP block	GPR151 ag	GPR151 confirm	GPR119 counter
COC(=O)Nc1ccc(S(=O)(=O)N2CCCC(C(=O)O)C2)cc1 (stereo not given)	-	-	-	11	-	-
OCC1CCN(C2CCCN(Cc3cccc(Cl)c3)C2)CC1 (stereo not given)	-	-	-	-	.	.
O=C(Nc1nc2ccc3ccccc3c2s1)c1ccc(Br)cc1	-	-	-	-	.	.
O=C(O)c1ccc(-n2cnnn2)cc1Cl	-	-	-	-	.	.
O=C1C2=C(Nc3ccc4ccccc4c3C2c2ccc(OCc3ccccc3F)cc2)c2ccccc21 (stereo not given)	-	-	-	-	.	.
[Zn+2].c1ccc2c(c1)-c1nc-2nc2[n-]c(nc3nc(nc4[n-]c(n1)c1ccccc41)-c1ccccc1-3)c1ccccc21	-	-	-	10.9	-	-
Oc1ccccc1-c1csc(Nc2ccccn2)n1	-	-	-	7.6	-	-
CCC(CC)C(=O)Nc1nnc(SCC(=O)Nc2nnc(C)s2)s1	-	-	-	4.9	-	-
O=C(O)CN(CCOCCOCCN(CC(=O)O)CC(=O)O)CC(=O)O	-	-	-	-	.	.
COCCCNc1nc2c(c(=O)n(C)c(=O)n2C)n1Cc1ccc(Cl)cc1	-	-	-	-	.	.
COc1cc(C)c(CN2CCc3nnc(CNC(=O)c4ccncc4)n3CC2)cc1C	-	-	-	-	.	.
O=C(CNC1CC1)Nc1ccc(CN2CCCCC2)cc1	-	-	-	-	.	.
COc1cc(C(Nc2cccc(C)n2)c2ccc3ccc(C)nc3c2O)ccc1O (stereo not given)	-	-	-	5.2	-	-
COCCN1CCN(Cc2nc(NCc3ccc(C)o3)c3ccccc3n2)CC1	-	-	-	11	-	-
CN1CCN(C(=O)c2ccc(NC(=O)Cn3nc(-c4ccccc4F)ccc3=O)cc2)CC1	-	-	-	-	.	.
CCN(CC)C(=O)c1sc(NC(=O)c2ccc(F)cc2)c(C(=O)OC(C)C)c1C	-	-	-	-	.	.
Cc1cc(C(F)(F)F)c(C#N)c(SCC(=O)Nc2ccc(F)cc2)n1	-	-	-	-	.	.
CCOc1ccc(S(=O)(=O)N2CCN(CC(O)c3ccccc3)CC2)cc1 (stereo not given)	-	-	-	-	.	.
Cc1[nH]nc2c1C1(CC(C)N(C)CC1C)C(C#N)=C(N)O2 (stereo not given)	-	-	-	-	.	.
CCOc1ccc(-c2csc(/C(C#N)=C/c3ccccc3OCC)n2)cc1	-	-	-	6.2	-	-
Cc1cccc(C(=O)Nc2ccc(N3CCN(C(=O)C(C)C)CC3)cc2)c1	-	-	-	-	.	.
Cc1ccc(S(=O)(=O)N2C(=O)CCC2C(=O)O/N=C(\N)c2cccnc2)cc1 (stereo not given)	-	-	-	5.2	-	-
CCOC(=O)Cc1ccc(N(Cc2cccs2)S(=O)(=O)c2cc(C)ccc2C)cc1	-	-	-	-	.	.
Cc1cc(C)n(C(=O)CCCOc2ccc(Cl)cc2C)n1	-	-	-	-	.	.
O=C(CS(=O)(=O)Cc1ccccc1)c1cccc(C(F)(F)F)c1	-	-	-	-	.	.
Cc1ccc(CN2C(=O)C3CCCN3c3ccc(C#N)cc32)cc1 (stereo not given)	-	-	-	5.6	-	-
Cc1ccc2nc(Cl)c3cc(C(=O)N=C4NC(=O)CN4C)sc3c2c1	-	-	-	6.1	-	-
